Where “and” joins values, the source holds several entries; their conditions need not be identical. Equal values may be shown once. In all, about 5,500 compounds went through this assay and about 2,000 (36%) were called active. Inconclusive results (about 18%) are left out. Cut-off read from the data, not from the text of the source: active = normalized growth mostly below about 0.91 (no sharp cut-off); inconclusive = no clear call, values can overlap the other calls; inactive = mostly above about 0.92. The list shows a part of the results.
Assay: chemical genetic growth profiling, strain panel (AID 1159580);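 note: tested at 20 µM; growth read once vehicle control cultures reached saturation at 30 °C; 1 = growth at the plate median or of vehicle wells; lower values mean less growth of the strain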
Settings: growth OD
[1] = S. cerevisiae deletion strains, locus YGR078C, strain PAC10, stronger effect = lower value

Measured: normalized growth

CC1CC2C3CCC4=CC(=O)C=CC4(C)C3(F)C(O)CC2(C)C1(O)C(=O)CO (stereo not given)
inactive: S. cerevisiae deletion strains, locus YAL040C, strain CLN3, stronger effect = lower value 0.987 | S. cerevisiae deletion strains, locus YDR363W, strain ESC2, stronger effect = lower value 0.955 | S. cerevisiae deletion strains, locus YER002W, strain NOP16, stronger effect = lower value 1 | [1] 1.02 | S. cerevisiae deletion strains, locus YNL175C, strain NOP13, stronger effect = lower value 1.01 | S. cerevisiae deletion strains, locus YNL197C, strain WHI3, stronger effect = lower value 0.999 | S. cerevisiae deletion strains, locus YNL224C, strain SQS1, stronger effect = lower value 1.01 | S. cerevisiae deletion strains, locus YOR083W, strain WHI5 (second series), stronger effect = lower value 1.01

O=C(OCC(O)CO)c1ccccc1Nc1ccnc2cc(Cl)ccc12 (stereo not given)
inactive: S. cerevisiae deletion strains, locus YAL013W, strain DEP1, stronger effect = lower value 0.996 | S. cerevisiae deletion strains, locus YBR021W, strain FUR4, stronger effect = lower value 1.01 | S. cerevisiae deletion strains, locus YBR229C, strain ROT2, stronger effect = lower value 0.994 | S. cerevisiae deletion strains, locus YCL029C, strain bik1, stronger effect = lower value 0.961 | S. cerevisiae deletion strains, locus YDL035C, strain GPR1, stronger effect = lower value 1.01 | S. cerevisiae deletion strains, locus YDL074C, strain BRE1, stronger effect = lower value 0.978 | S. cerevisiae deletion strains, locus YDL101C, strain DUN1, stronger effect = lower value 0.98 | S. cerevisiae deletion strains, locus YDL134C, strain PPH21, stronger effect = lower value 0.999 | S. cerevisiae deletion strains, locus YDL185W, strain tfp1, stronger effect = lower value 0.978 | S. cerevisiae deletion strains, locus YDL192W, strain arf1, stronger effect = lower value 0.99 | S. cerevisiae deletion strains, locus YDR101C, strain arx1, stronger effect = lower value 0.988 | S. cerevisiae deletion strains, locus YDR150W, strain NUM1, stronger effect = lower value 0.98 | S. cerevisiae deletion strains, locus YDR162C, strain NBP2, stronger effect = lower value 0.992 | S. cerevisiae deletion strains, locus YDR318W, strain mcm21, stronger effect = lower value 0.977 | S. cerevisiae deletion strains, locus YDR388W, stronger effect = lower value 0.997 | S. cerevisiae deletion strains, locus YDR502C, strain sam2, stronger effect = lower value 0.975 | S. cerevisiae deletion strains, locus YEL061C, strain CIN8, stronger effect = lower value 0.997 | S. cerevisiae deletion strains, locus YER110C, stronger effect = lower value 0.978 | S. cerevisiae deletion strains, locus YER155C, strain BEM2, stronger effect = lower value 0.988 | S. cerevisiae deletion strains, locus YER167W, strain BCK2, stronger effect = lower value 0.986 | S. cerevisiae deletion strains, locus YGL078C, strain dbp3, stronger effect = lower value 0.995 | S. cerevisiae deletion strains, locus YGL086W, strain mad1, stronger effect = lower value 0.999 | S. cerevisiae deletion strains, locus YGL248W, strain PDE1, stronger effect = lower value 0.983 | [1] 0.962 | S. cerevisiae deletion strains, locus YGR135W, strain pre9, stronger effect = lower value 0.974 | S. cerevisiae deletion strains, locus YGR229C, strain SMI1, stronger effect = lower value 0.981 | S. cerevisiae deletion strains, locus YGR252W, strain gcn5, stronger effect = lower value 1.06 | S. cerevisiae deletion strains, locus YHR030C, strain SLT2, stronger effect = lower value 0.991 and 0.957 | S. cerevisiae deletion strains, locus YHR079C, strain IRE1 (second series), stronger effect = lower value 0.989 | S. cerevisiae deletion strains, locus YHR079C, strain IRE1, stronger effect = lower value 0.969 | S. cerevisiae deletion strains, locus YHR094C, strain hxt1, stronger effect = lower value 0.979 | S. cerevisiae deletion strains, locus YHR129C, strain ARP1, stronger effect = lower value 0.981 | S. cerevisiae deletion strains, locus YHR200W, strain rpn10, stronger effect = lower value 0.987 | S. cerevisiae deletion strains, locus YIL066C, strain RNR3, stronger effect = lower value 0.98 | S. cerevisiae deletion strains, locus YIL073C, strain SPO22, stronger effect = lower value 0.925 | S. cerevisiae deletion strains, locus YIL125W, strain kgd1, stronger effect = lower value 0.991 | S. cerevisiae deletion strains, locus YIR030C, strain dcg1, stronger effect = lower value 0.988 | S. cerevisiae deletion strains, locus YJL095W, strain BCK1, stronger effect = lower value 0.943 and 0.974 | S. cerevisiae deletion strains, locus YJL134W, strain LCB3, stronger effect = lower value 0.993 | S. cerevisiae deletion strains, locus YJL168C, strain set2, stronger effect = lower value 0.995 | S. cerevisiae deletion strains, locus YJL187C, strain SWE1 (second series), stronger effect = lower value 0.936 | S. cerevisiae deletion strains, locus YJR043C, strain POL32, stronger effect = lower value 0.982 | S. cerevisiae deletion strains, locus YJR066W, strain TOR1, stronger effect = lower value 0.912 | S. cerevisiae deletion strains, locus YJR075W, strain HOC1, stronger effect = lower value 0.978 | S. cerevisiae deletion strains, locus YKL009W, strain mrt4, stronger effect = lower value 0.968 | S. cerevisiae deletion strains, locus YKL068W, stronger effect = lower value 0.987 | S. cerevisiae deletion strains, locus YKL085W, strain MDH1 (second series), stronger effect = lower value 0.975 | S. cerevisiae deletion strains, locus YKL085W, strain MDH1, stronger effect = lower value 0.975 | S. cerevisiae deletion strains, locus YKL190W, strain CNB1, stronger effect = lower value 0.984 | S. cerevisiae deletion strains, locus YKR001C, strain vps1, stronger effect = lower value 0.99 | S. cerevisiae deletion strains, locus YLR039C, strain RIC1, stronger effect = lower value 1.01 | S. cerevisiae deletion strains, locus YLR058C, strain SHM2, stronger effect = lower value 0.986 | S. cerevisiae deletion strains, locus YLR102C, strain apc9, stronger effect = lower value 0.992 | S. cerevisiae deletion strains, locus YLR113W, strain HOG1, stronger effect = lower value 1.01 | S. cerevisiae deletion strains, locus YLR262C, strain YPT6, stronger effect = lower value 1.03 | S. cerevisiae deletion strains, locus YLR268W, strain sec22, stronger effect = lower value 0.918 | S. cerevisiae deletion strains, locus YLR330W, strain CHS5, stronger effect = lower value 0.988 | S. cerevisiae deletion strains, locus YLR342W, strain FKS1 (second series), stronger effect = lower value 1.05 | S. cerevisiae deletion strains, locus YLR371W, strain rom2, stronger effect = lower value 0.985 | S. cerevisiae deletion strains, locus YLR418C, strain cdc73, stronger effect = lower value 0.924 | S. cerevisiae deletion strains, locus YML016C, strain PPZ1, stronger effect = lower value 0.999 | S. cerevisiae deletion strains, locus YML032C, strain rad52, stronger effect = lower value 0.971 | S. cerevisiae deletion strains, locus YML124C, strain tub3, stronger effect = lower value 0.988 | S. cerevisiae deletion strains, locus YMR078C, strain ctf18, stronger effect = lower value 0.99 | S. cerevisiae deletion strains, locus YMR223W, strain ubp8, stronger effect = lower value 1.01 | S. cerevisiae deletion strains, locus YMR263W, strain SAP30, stronger effect = lower value 0.976 | S. cerevisiae deletion strains, locus YMR307W, strain GAS1, stronger effect = lower value 0.984 | S. cerevisiae deletion strains, locus YNL067W, strain RPL9B, stronger effect = lower value 0.968 | S. cerevisiae deletion strains, locus YNL128W, strain TEP1, stronger effect = lower value 0.975 | S. cerevisiae deletion strains, locus YNL153C, strain GIM3, stronger effect = lower value 0.976 | S. cerevisiae deletion strains, locus YNL183C, strain NPR1, stronger effect = lower value 0.899 | S. cerevisiae deletion strains, locus YNL233W, strain BNI4, stronger effect = lower value 0.974 | S. cerevisiae deletion strains, locus YNL250W, strain rad50, stronger effect = lower value 0.969 | S. cerevisiae deletion strains, locus YNL271C, strain bni1, stronger effect = lower value 0.987 | S. cerevisiae deletion strains, locus YNL298W, strain CLA4, stronger effect = lower value 0.993 | S. cerevisiae deletion strains, locus YNL307C, strain MCK1, stronger effect = lower value 0.983 | S. cerevisiae deletion strains, locus YNL322C, strain KRE1, stronger effect = lower value 0.988 | S. cerevisiae deletion strains, locus YNR052C, strain pop2, stronger effect = lower value 1.01 | S. cerevisiae deletion strains, locus YOL006C, strain TOP1, stronger effect = lower value 0.929 | S. cerevisiae deletion strains, locus YOL012C, strain htz1 1.65 | S. cerevisiae deletion strains, locus YOL147C, strain pex11, stronger effect = lower value 0.98 | S. cerevisiae deletion strains, locus YOR061W, strain CKA2, stronger effect = lower value 0.99 | S. cerevisiae deletion strains, locus YOR069W, strain VPS5, stronger effect = lower value 0.996 | S. cerevisiae deletion strains, locus YOR136W, strain idh2, stronger effect = lower value 0.998 | S. cerevisiae deletion strains, locus YOR144C, strain elg1, stronger effect = lower value 0.993 | S. cerevisiae deletion strains, locus YOR184W, strain ser1, stronger effect = lower value 0.954 | S. cerevisiae deletion strains, locus YOR231W, strain MKK1, stronger effect = lower value 0.983 | S. cerevisiae deletion strains, locus YOR316C, strain cot1, stronger effect = lower value 0.982 | S. cerevisiae deletion strains, locus YPL055C, strain LGE1, stronger effect = lower value 0.938 | S. cerevisiae deletion strains, locus YPL241C, strain CIN2, stronger effect = lower value 0.991 | S. cerevisiae deletion strains, locus YPL256C, strain CLN2, stronger effect = lower value 0.927 | S. cerevisiae deletion strains, locus YPR119W, strain clb2, stronger effect = lower value 0.99 | S. cerevisiae deletion strains, locus YPR141C, strain kar3, stronger effect = lower value 0.97 | S. cerevisiae deletion strains, locus YPR163C, strain tif3, stronger effect = lower value 0.979 | S. cerevisiae deletion strains, locus YPR167C, strain met16, stronger effect = lower value 0.989 | S. cerevisiae deletion strains, strain wtn01, stronger effect = lower value 0.98 | S. cerevisiae strains, strain wild type, stronger effect = lower value 0.991

Source: PubChem BioAssay AID1159580 (chemical genetic matrix, 2015)
